The campaign covered roughly 5,500 compounds. About 2,000 (36%) were called active. Roughly 18% stayed inconclusive and do not appear here. Rule as the data show it: active = normalized growth mostly below about 0.91 (no sharp cut-off); inconclusive = no clear call, values can overlap the other calls; inactive = mostly above about 0.92. The list shows a part of the results.
Test: chemical genetic growth profiling, strain panel (AID 1159580);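 also: tested at 20 µM; growth read once vehicle control cultures reached saturation at 30 °C; 1 = growth at the plate median or of vehicle wells; lower values mean less growth of the strain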
Settings: S. cerevisiae deletion strains, growth OD

Measured: normalized growth

NC(=O)c1ncn(C2O[C@H](CO)[C@@H](O)[C@H]2O)c1N (stereo not given in full)
inactive: locus YAL021C, strain ccr4, stronger effect = lower value 1.04 | locus YAL026C, strain drs2, stronger effect = lower value 1.03 | locus YAL030W, strain snc1, stronger effect = lower value 1.03 | locus YBL061C, strain skt5, stronger effect = lower value 1.04 | locus YBR009C, strain hhf1, stronger effect = lower value 1.07 | locus YBR023C, strain chs3, stronger effect = lower value 1.02 | locus YBR171W, strain sec66, stronger effect = lower value 1.05 | locus YBR231C, strain swc5, stronger effect = lower value 1.04 | locus YBR279W, strain paf1, stronger effect = lower value 1.02 | locus YCL011C, strain gbp2, stronger effect = lower value 1.04 | locus YCL016C, strain dcc1, stronger effect = lower value 1.03 | locus YCL061C, strain MRC1, stronger effect = lower value 1.04 | locus YCL069W, strain vba3, stronger effect = lower value 1.03 | locus YCR088W, strain abp1, stronger effect = lower value 1.03 | locus YDL005C, strain med2, stronger effect = lower value 1.04 | locus YDL040C, strain nat1, stronger effect = lower value 1.03 | locus YDR001C, strain nth1, stronger effect = lower value 1.03 | locus YDR069C, strain doa4, stronger effect = lower value 1.03 | locus YDR137W, strain rgp1, stronger effect = lower value 1.04 | locus YDR159W, strain sac3, stronger effect = lower value 1.05 | locus YDR195W, strain ref2 1.02 | locus YDR297W, strain sur2, stronger effect = lower value 1.03 | locus YDR334W, strain swr1, stronger effect = lower value 1.04 | locus YDR335W, strain msn5, stronger effect = lower value 1.03 | locus YDR392W, strain spt3, stronger effect = lower value 1 | locus YEL003W, strain gim4, stronger effect = lower value 1.03 | locus YEL037C, strain rad23, stronger effect = lower value 1.03 | locus YEL061C, strain CIN8 (second series), stronger effect = lower value 1.03 | locus YER015W, strain faa2, stronger effect = lower value 1.04 | locus YER016W, strain bim1, stronger effect = lower value 1.03 | locus YER111C, strain swi4, stronger effect = lower value 1.04 | locus YER155C, strain BEM2 (second series), stronger effect = lower value 1.06 | locus YFR010W, strain ubp6, stronger effect = lower value 1.04 | locus YGL167C, strain pmr1, stronger effect = lower value 1.04 | locus YGL173C, strain kem1, stronger effect = lower value 1.04 | locus YGL227W, strain vid30, stronger effect = lower value 1.04 | locus YGL240W, strain doc1, stronger effect = lower value 1.06 | locus YGL253W, strain hxk2, stronger effect = lower value 1.04 | locus YHR013C, strain ard1, stronger effect = lower value 1.03 | locus YHR027C, strain rpn1, stronger effect = lower value 1.03 | locus YHR030C, strain SLT2, stronger effect = lower value 0.991 | locus YHR079C, strain IRE1, stronger effect = lower value 1.01 | locus YHR142W, strain chs7, stronger effect = lower value 1.02 | locus YJL092W, strain hpr5, stronger effect = lower value 1.02 | locus YJL095W, strain BCK1 (second series), stronger effect = lower value 1.03 | locus YJL095W, strain BCK1, stronger effect = lower value 1.01 | locus YJL115W, strain asf1, stronger effect = lower value 1.03 | locus YJL129C, strain trk1, stronger effect = lower value 1.04 | locus YJL154C, strain vps35, stronger effect = lower value 1.02 | locus YJL164C, strain tpk1, stronger effect = lower value 1.02 | locus YJL166W, strain qcr8, stronger effect = lower value 1.05 | locus YJL187C, strain SWE1, stronger effect = lower value 1.03 | locus YJR066W, strain TOR1, stronger effect = lower value 0.949 | locus YKL160W, strain elf1, stronger effect = lower value 1.02 | locus YKR026C, strain gcn3, stronger effect = lower value 1.03 | locus YKR091W, strain srl3, stronger effect = lower value 1.03 | locus YLL001W, strain dnm1, stronger effect = lower value 1.04 | locus YLL026W, stronger effect = lower value 1.03 | locus YLL041C, strain sdh2, stronger effect = lower value 1.04 | locus YLR027C, strain aat2, stronger effect = lower value 1.03 | locus YLR113W, strain HOG1, stronger effect = lower value 0.993 | locus YLR221C, strain rsa3, stronger effect = lower value 1.03 | locus YLR258W, strain gsy2, stronger effect = lower value 1.04 | locus YLR262C, strain YPT6 (second series), stronger effect = lower value 1.05 | locus YLR320W, strain mms22, stronger effect = lower value 1.05 | locus YLR342W, strain FKS1, stronger effect = lower value 1.05 | locus YLR357W, strain rsc2, stronger effect = lower value 1.08 | locus YLR370C, strain arc18, stronger effect = lower value 1.05 | locus YLR384C, strain iki3, stronger effect = lower value 1.04 | locus YML120C, strain ndi1, stronger effect = lower value 1.01 | locus YMR058W, strain fet3, stronger effect = lower value 1.03 | locus YMR125W, strain sto1, stronger effect = lower value 1.04 | locus YMR129W, stronger effect = lower value 1.03 | locus YMR205C, strain PFK2, stronger effect = lower value 1.07 | locus YMR231W, strain pep5, stronger effect = lower value 1.03 | locus YNL071W, strain lat1, stronger effect = lower value 1.04 | locus YNL183C, strain NPR1, stronger effect = lower value 0.965 | locus YNL209W, strain ssb2, stronger effect = lower value 1.04 | locus YNL248C, strain rpa49, stronger effect = lower value 1.03 | locus YNL322C, strain KRE1 (second series), stronger effect = lower value 1.03 | locus YNR049C, strain mso1, stronger effect = lower value 1.04 | locus YOR001W, strain rrp6, stronger effect = lower value 1.02 | locus YOR070C, strain gyp1, stronger effect = lower value 1.03 | locus YOR080W, strain dia2, stronger effect = lower value 1.05 | locus YOR083W, strain WHI5, stronger effect = lower value 1.02 | locus YOR106W, strain vam3, stronger effect = lower value 1.03 | locus YOR231W, strain MKK1, stronger effect = lower value 1.01 | locus YOR265W, strain rbl2, stronger effect = lower value 1.04 | locus YOR270C, strain vph1, stronger effect = lower value 1.05 | locus YOR290C, strain snf2, stronger effect = lower value 0.974 | locus YPL051W, strain arl3, stronger effect = lower value 1.01 | locus YPL078C, strain atp4, stronger effect = lower value 1.03 | locus YPL106C, strain sse1, stronger effect = lower value 1.08 | locus YPL240C, strain hsp82, stronger effect = lower value 1.03 | locus YPL256C, strain CLN2, stronger effect = lower value 0.982

— PubChem BioAssay AID1159580 (chemical genetic matrix, 2015)
